# Active and inactive are the calls of the source. Rule for the calls: active = hit-call score of the fitted dose curve at least 0.9, where 1 is the maximum; inactive = score below 0.9.
# Assay: CCTE_Shafer_MEA_acute_per_burst_spike_number_mean: CCTE's Neural Acute Assay for Average Number of Spikes Per Burst, Shafer Lab (AID 2284015);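 note: hits are decreases in mean spikes per burst versus baseline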
# Method: CCTE_Shafer_MEA_acute assay is conducted using Axion Biosystems 48 well microelectrode array (MEA) plates and Maestro recording system. Each well of the MEA plate contains a grid of 16 microelectrodes embedded in the culture surface. Electrically active cells, such as neurons, can be cultured over the electrodes, and electrical activity in these cells can be recorded extracellularly. The spontaneous firing of neurons is captured from each electrode on a microsecond timescale providing both temporally and spatially precise data. […] The CCTE_Shafer_MEA_acute assay uses primary cultures of rat cortical neurons. As these cultures mature over time, neural networks develop functional activity and form cohesive networks in which electrical activity can be highly coordinated. Baseline 40-minute recordings are made on days post-plating 13 or 15, followed by a secondary 40-minute recording after chemical exposure.CCTE_Shafer_MEA_acute_per_burst_spike_number_mean is a component of the CCTE_Shafer_MEA_acute assay. It measures the average number of spikes (action potential firings) in a single-electrode burst (temporally-clustered group of spikes) during a recording in a microelectrode array (MEA) using Axion Biosystems Maestro 768 channel amplifier with the AxIS adaptive spike detector. The recordings before and after chemical treatment are used to calculate a percent change in the mean number of spikes per burst in each well.Data from the assay component CCTE_Shafer_MEA_acute_per_burst_spike_number_mean was analyzed into 1 assay endpoint. This assay endpoint, CCTE_Shafer_MEA_acute_per_burst_spike_number_mean, was analyzed in the negative analysis fitting direction relative to DMSO as the negative control and baseline of activity. Using a type of functional reporter, gain or loss-of-signal activity can be used to understand electrical activity.
# Spontaneous activity in the cortical cultures was recorded using an Axion Biosystems Maestro 768 channel amplifier and Axion Integrated Studios (AxIS) v1.8 (or later) software. The amplifier recorded from all channels simultaneously (gain = 1200 x; sampling rate = 12.5 kHz/channel): raw signals were filtered with a Butterworth band-pass filter (300-5000 Hz), which filters out slower local field potentials leaving only fast potentials, i.e., "spikes", arising from extracellular currents associated with action potentials (Pine 2006; Wheeler and Nam 2011). On-line spike detection of filtered signals was conducted with the AxIS adaptive spike detector, using a threshold of 8x the root mean squared (rms) noise on each channel. Any electrodes with rms noise levels greater than 5 uV were grounded (e.g., no data were recorded). Once grounded, an electrode was grounded for the duration of the experiment. All recordings were conducted at 37 C. Wells were deemed usable if on the day of the exposure >/= 10 electrodes were active (defined as >/= 5 spikes/min). On DIV 13 or 15, a minimum of three wells from one cortical culture preparation were treated with each compound (0.03-40 uM). Prior to recording baseline activity, each mwMEA plate was placed in the Maestro at 37 C and allowed to sit for 20 min while firing rates stabilized. Baseline activity (40 min) was recorded before the addition of each compound. An additional 40 min of spontaneous activity was recorded in the presence of each compound. Changes in network parameters relative to baseline were assessed following compound treatment.
Structure (SMILES),outcome,AC50
N=C(N)c1ccc(OCCCCCOc2ccc(C(=N)N)cc2)cc1,inactive,
CCCCCCCCCCCC,inactive,
O=C1NS(=O)(=O)c2ccccc21,inactive,
Oc1c(Cl)cc(Cl)cc1Sc1cc(Cl)cc(Cl)c1O,,9.08 µM (active)
Oc1ccc(Cc2ccccc2O)cc1,inactive,
CCCCc1oc2ccccc2c1C(=O)c1cc(I)c(OCCN(CC)CC)c(I)c1,inactive,
O=C(CCCN1CCC(O)(c2ccc(Cl)cc2)CC1)c1ccc(F)cc1,inactive,
CN(C)CCOC(c1ccccc1)c1ccccc1,inactive,
CC(=O)Nc1ccc(O)cc1,inactive,
CCCCC=O,inactive,
OCC(CO)(CBr)CBr,inactive,
CCC(C)c1ccccc1O (configuration not stated),inactive,

# — PubChem BioAssay (EPA / NIEHS)
